Screens as filed in PubChem.
Shown is part of a subset that was picked to be rich in hits.
JNK3 inh = JNK3 kinase activity inhibitors, primary screen, biochemical, human, purified enzyme; HTS; inhibition, % at 8 µM; 0.61% of 60,000 active; AID 746, 2007; in the data active means inhibition above about 17%;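 further: 0% = DMSO and 100% = reference inhibitor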
PKA inh = inhibitors of human PKA kinase activity, primary screen, biochemical, ATP-depletion luminescence, Kemptide substrate | cAMP-dependent protein kinase catalytic subunit alpha (Homo sapiens), P17612 | PKA Kemptide phosphorylation, Kinase-Glo ATP luminescence | inhibition, % at 6 µM | 0.1% of 65,000 active | AID 524, 2006;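 active means inhibition above the screen-wide mean inhibition plus 3 SD, cut at about 21% in these data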
DAT uptake mod = changed hDAT dopamine uptake under cocaine IC80, either direction, primary screen, cocaine antagonist project, cell-based, LLC-PK1 hDAT, [14C]-dopamine uptake, MLSMR; Sodium-dependent dopamine transporter (Homo sapiens), Q01959; LLC-PK1 hDAT cells, [14C]-dopamine uptake with cocaine IC80; actives deviate in either direction; B-score at 10 µM; 1.3% of 110,000 active; AID 449768, 2010;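 active means Z score or B-score, a plate-position-corrected score, falls beyond the plate's 99.7% confidence bounds, in either direction; inactive means both scores lie inside the 99.7% bounds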;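 further: scored against the spread of the other compound wells on the same plate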
Target sequence (Q01959 whole entry, looked up): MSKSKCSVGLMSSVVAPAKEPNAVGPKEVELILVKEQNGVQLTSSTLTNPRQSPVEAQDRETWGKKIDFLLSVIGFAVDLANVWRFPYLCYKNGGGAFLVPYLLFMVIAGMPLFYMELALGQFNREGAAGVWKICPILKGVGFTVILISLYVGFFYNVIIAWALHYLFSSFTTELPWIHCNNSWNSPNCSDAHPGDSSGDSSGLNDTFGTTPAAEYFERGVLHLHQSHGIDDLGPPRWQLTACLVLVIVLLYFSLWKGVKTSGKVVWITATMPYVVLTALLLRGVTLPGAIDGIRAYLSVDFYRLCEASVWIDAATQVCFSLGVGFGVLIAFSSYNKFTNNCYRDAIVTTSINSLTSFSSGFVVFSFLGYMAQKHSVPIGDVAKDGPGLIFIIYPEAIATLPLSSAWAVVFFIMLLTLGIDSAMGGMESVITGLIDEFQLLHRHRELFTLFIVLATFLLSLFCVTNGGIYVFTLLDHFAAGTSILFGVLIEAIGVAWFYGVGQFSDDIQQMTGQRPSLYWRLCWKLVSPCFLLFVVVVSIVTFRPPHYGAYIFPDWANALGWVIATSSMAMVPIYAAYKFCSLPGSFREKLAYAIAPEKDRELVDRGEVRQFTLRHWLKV
ROCK2 blocker = inhibitors of human ROCK2 kinase, primary screen, biochemical, high-throughput, luminescence. Rho-associated protein kinase 2 (Homo sapiens), O75116. purified ROCK2, Kinase-Glo ATP depletion luminescence. inhibition, % at 6 µM. 0.35% of 60,000 active. AID 604, 2007;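 active means inhibition above the screen-wide mean inhibition plus 3 SD, cut at about 18% in these data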;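 further: plate controls were DMSO wells for no effect and Y-27632 control wells after no-enzyme background subtraction for full effect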
D1 mod = D1 CRE-luciferase signal change, two-sided – cell-based, HEK293 D1, dopamine EC30, D1 allosteric modulator project, primary screen; 5.9% of 58,000 active; D(1A) dopamine receptor (Homo sapiens), P21728; dopamine EC30 potentiation; actives deviate in either direction; B-score at 10 µM;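 active means luminescence count or its row- and column-corrected plate score outside the 99.7% band of the plate's sample wells, on either side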
D1 PAM confirm = D1 receptor positive allosteric modulators, retest, confirmation, cell-based, HEK293 D1, CRE-luciferase, duplicate; luminescence at 10 µM; 88% of 2,200 active; dopamine EC30 potentiation; hits give high values; AID 642, 2007; shares compounds with D1 mod;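 active means luminescence in either of two replicates above the same-plate mean plus 3 SD of the low-dose dopamine control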
D1 no dopamine = D1 receptor agonism without dopamine, confirmation, mechanism study for D1 allosteric modulator project, cell-based, HEK293 D1, CRE-luciferase, secondary assay 1 | shares compounds with D1 mod | luminescence, no dopamine; hits give high values | luminescence at 10 µM | 0.8% of 1,900 active; in the data active means luminescence above about 3900
Isoprot counter = counter-screen for D1 modulators: isoproterenol response in HEK293 cells; calls only at 10 µM; shares compounds with D1 mod; HEK293 D1 CRE-luciferase, isoproterenol EC30 counter-screen; 63% of 2,200 active;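 active means luminescence in either replicate above plate mean of wells with a partly effective reference agonist dose plus 3 SD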;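 further: isoproterenol raises cAMP through native beta-adrenoceptor Gs so signal bypasses D1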
* marks the source's active call; other numbers are inactive results; i = inactive; x = no result given; + = active, no number.

SMILES	JNK3 inh	PKA inh	DAT uptake mod	ROCK2 blocker	D1 mod	D1 PAM confirm	D1 no dopamine	Isoprot counter
O=C(c1cc(-c2cccs2)on1)N1CCOCC1	4	-1	-0.49	3	-0.68	x	x	x
Cc1ccc(O)c(NC(=S)NC(=O)c2ccc(-c3ccc(Cl)cc3)o2)c1	x	x	1.1	x	x	x	x	x
COc1ccc(CSc2nnnn2Cc2ccccc2)cc1OC	-3	12	1	0	3.6*	15068*	1692	+
O=C(C1CC1)N1CCc2cc(S(=O)(=O)N(CCO)Cc3ccccc3)ccc21	3	-4	-1.8	-2	4.2*	15244*	1640	+
COc1ccc(CCNC(=O)c2cc(-c3ccccc3O)n[nH]2)cc1OC	9	4	-9.6*	9	4.4*	8340*	1572	+
CC1=CC(=O)c2c(O)ccc(O)c2C1=O	x	x	0.12	x	x	x	x	x
NNc1nc(NCc2ccccc2)nc(N2CCOCC2)n1	x	x	-0.04	x	x	x	x	x
CCN(CC)c1nc(N)c2c(N)nc3c(c2c1C#N)CC(c1ccccc1)O3 (configuration not stated)	-4	5	0.69	2	3.6*	6688*	1392	i
CCOC(=O)c1[nH]c(C)c(C(=O)OCc2c(C)noc2C)c1C	-1	2	-0.37	2	5.1*	7568*	880	+
CCOC(=O)c1c(C)c(C(=O)NCc2ccc3c(c2)OCO3)c(C)n1C	-7	5	0.11	9	4.3*	5908*	1544	i
COc1ccc(NC(=O)C2CCN(S(=O)(=O)c3cccc4cccnc34)CC2)cc1OC	3	7	x	6	3.6*	13296*	1648	+
COc1ccc(NC(=O)c2cccs2)cc1OC	-4	2	-0.13	-1	8*	13868*	1416	+
CNC(=O)c1[nH]cnc1C(=O)Nc1cccc(OC)c1	18*	2	-0.42	6	4.5*	10128*	1656	+
Cc1ccc(-c2cc(C(F)F)n3ncc(C(=O)N4CCN(c5ccccn5)CC4)c3n2)cc1	-10	-3	0.88	-9	2.8	x	x	x
CCn1c(=O)c2c(n3cnnc13)-c1ccccc1CC21CCCCC1	-6	0	-0.0052	2	26*	16572*	1652	+
CC(C)Nc1ccc(C(CC(N)=O)NC(=O)Cc2ccc(Br)cc2)cc1[N+](=O)[O-] (configuration not stated)	x	x	0.14	x	x	x	x	x
CCc1ccc2oc(=O)cc(CN3CCOCC3)c2c1	5	16	0.48	3	5.9*	13788*	1736	i
COC(=O)c1cccc(N2C(=O)C(Cl)=C(N3CCOCC3)C2=O)c1	-4	8	-1	6	4.7*	5740*	1648	i
CCOC(=O)/C(C#N)=C\c1ccco1	x	x	-0.84	x	x	x	x	x
Nc1nc(NCc2ccccc2)nc(-c2ccccc2)n1	6	1	0.61	3	21*	23340*	x	+
Clc1ccc2nc(N3CCCCC3)sc2c1	2	6	x	4	0.23	x	x	x
CCOc1ccc(-c2nnn(CC(=O)Nc3ccccc3OC)n2)cc1OCC	3	0	-0.77	-1	9.4*	19984*	1640	+
COC(=O)c1cccc(NC(=O)Nc2ccc(Cl)c(Cl)c2)c1	x	x	-0.026	x	x	x	x	x
CCC1=C(OC(=O)N(CC)CC)N2C(=O)OC(=NCCOC)[C@]2(Cc2ccccc2)[C@H]2C1=CC[C@H]1C(=O)N(C)C(=O)[C@H]12	x	x	-0.22	x	x	x	x	x
Nc1nc(-c2ccc(Cl)cc2)cc(C(F)(F)F)n1	6	-4	-0.0098	-4	19*	19568*	1592	+
SMILES	JNK3 inh	PKA inh	DAT uptake mod	ROCK2 blocker	D1 mod	D1 PAM confirm	D1 no dopamine	Isoprot counter
COc1ccc(-c2nc(C#N)c(N3CCOCC3)o2)cc1OC	5	2	0.024	0	3.2*	11200*	1596	+
COc1ccc(-c2cc(C(F)(F)F)n3nc(C(=O)N4CCCCC4)cc3n2)cc1	x	x	-0.19	x	5.7*	8620*	1528	i
CN1CCCC(n2nc(Cc3ccc(Cl)cc3)c3ccccc3c2=O)CC1 (configuration not stated)	x	x	1.7	x	x	x	x	x
Cc1csc(NC(CO)c2nc3ccccc3n2CCOCCO)n1 (configuration not stated)	x	x	0.0048	x	x	x	x	x
O=C(NCc1cccc(Cl)c1)c1cnccn1	-3	6	-0.089	2	0.44	x	x	x
CC(=O)C1=C(C)NC(SCC(=O)c2ccc(F)cc2)=C(C#N)C1c1ccco1 (configuration not stated)	10	13	0.66	6	5.5*	3664*	1712	i
CC1(C)OC(=O)C(=CNc2ccccc2F)C(=O)O1	5	1	x	4	5.7*	9180*	1436	+
COc1cccc(-n2c(SC3CCOC3=O)nc3ccccc3c2=O)c1 (configuration not stated)	-4	-1	-1	0	13*	13364*	1604	+
CCn1nc(C(=O)NC2=NCCS2)c2ccccc2c1=O	x	-1	0.07	x	2.9*	9356*	1640	i
N#Cc1cc2c(nc1SCC(=O)N1CCCCC1)CCCCC2	1	5	0.35	5	3.8*	10608*	x	+
Fc1cccc(Cl)c1CSc1nnnn1-c1ccc2c(c1)OCO2	1	7	0.39	0	5.8*	11540*	x	+
Cn1c(SCC(=O)N2CCOCC2)nc2sc3c(c2c1=O)CCCC3	-1	12	0.95	3	0.012	x	x	x
CC1=Nc2ccccc2/C1=C\c1nc(-c2ccc(F)cc2)oc1O	x	x	-0.54	x	x	x	x	x
Cc1cc2n(n1)C(c1ccc(N(C)C)cc1)Nc1ccccc1-2 (configuration not stated)	-7	10	-0.57	2	1.1	x	x	x
O=C(CCCn1c(SCC(=O)c2ccc(O)c(O)c2)nc2ccccc2c1=O)NCC1CCCO1 (configuration not stated)	x	-2	-0.023	x	-1.7	x	x	x
Nc1nnc(N2CCCCC2)s1	-5	-2	0.035	-7	0.33	x	x	x
